Test results from PubChem BioAssay (NCATS).
Inconclusive results are not listed. Entries that show only a call come without a potency. A number with no mark means an inactive call. Activity calls are given as the source filed them. The call rests on the fitted dose curve; in most records, active means well fitted cell-killing curve with a large enough effect; inconclusive means small, poorly fitted or top-dose-only effect, or effect the other way; inactive means flat fitted curve, though single readings scatter.

system: Hek293T; assay: Primary qHTS to identify gynecologic anti-cancer compounds using libraries of approved drugs and bioactive compounds (AID 1345084); conditions: Gynecologic cancer cell panel viability, ATPlite luminescence, 48 h, control line for the selectivity index; series mostly up to 57.5 µM; further: nearly all actives have a fitted effect of over 55% in size
In short: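 48 h compound exposure at 37 C, 5% CO2; five-point qHTS. ATPlite luminescence readout of cell ATP.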

Q: `Cc1ccc(-c2ccc3c(ccc4sc5c(c43)NC[C@@H](C)NC5=O)n2)cn1` was tested. Which Potency did it give?
A: inactive

Q: `C[C@@H]1O[C@@H](O[C@H]2[C@H](O)[C@@H](O[C@@H]3O[C@H](CO)[C@@H](O)[C@H](O[C@@H]4O[C@H](CO)[C@@H](O)[C@H](O)[C@H]4O)[C@H]3O)[C@H](O[C@H]3CC[C@@]4(C)C(=CC[C@@H]5C4CC[C@@]4(C)C5C[C@@H]5OC6(CC[C@@](C)(CO[C@@H]7O[C@H](CO)[C@@H](O)[C@H](O)[C@H]7O)O6)[C@@H](C)[C@@H]54)C3)O[C@@H]2CO)[C@H](O)[C@H](O)[C@H]1OC1OC(CO)C(O)C(O)C1O` (stereo partly specified) was tested. Which activity change, negative = cytotoxicity did it give?
A: 3.68% [at 6.55 µM]

Q: With `CC(C)[C@H]1CC[C@@]2(O)COC(=O)[C@H]2[C@@H]1/C=C(\CO)C(=O)O` as the compound, how does the Potency read?
A: inactive

Q: With `CC1C(OC(=O)c2ccccc2)C(O)C2C(C(=O)O)=COC(OC3OC(CO)C(O)C(O)C3O)C12` (stereo unspecified) as the compound, how does the Potency read?
A: inactive

Q: With `CC(C)(C)CCN1C[C@@H]2C(CNC(=O)c3cc(Cl)cc(Cl)c3)[C@@H]2C1` (stereo partly specified) as the compound, how does the Potency read?
A: inactive

Q: For `O=C(CN1C(=O)C2(CCCC2)NCC1c1cc(F)cc(F)c1)Nc1ccc2c(c1)CC1(C2)C(=O)Nc2ncccc21` (stereo unspecified), which Potency is on record?
A: inactive

Q: With `N[C@H]1Cc2ccccc2N(O)C1=O` as the compound, how does the Potency read?
A: inactive

Q: For `CC1(C)CC2C(C1)C(C)(O)C13CC1(COC3=O)C2O` (stereo unspecified), which Potency is on record?
A: inactive

Q: For `CCOC(=O)c1cc(C#N)c(N2CCC(C(=O)NS(=O)(=O)Cc3ccccc3)CC2)nc1C`, which Potency is on record?
A: inactive

Q: How did the Potency turn out when `C=C[C@]1(C)C=C2CCC3C(C)(CCC[C@@]3(C)C(=O)O)C2CC1` (stereo partly specified) was run?
A: inactive

Q: For `C[C@@H]1O[C@@H](O[C@H]2[C@H](O)[C@@H](C(=O)O)O[C@@H](O[C@H]3CC[C@@]4(C)C(CC[C@]5(C)C4CC=C4C6CC(C)(C)CC[C@]6(C(=O)O)CC[C@]45C)C3(C)C)[C@@H]2O[C@@H]2OC[C@@H](O)[C@H](O)[C@H]2O)[C@H](O)[C@H](O)[C@H]1O` (stereo partly specified), which activity change, negative = cytotoxicity is on record?
A: 5.25% [at 11.6 µM]
